{"source": "paper PMC7826789", "about": "(International Journal of Molecular Sciences, 2021);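 note: KINOMEscan scanMAX binding as percent activity remaining versus control; lower means stronger binding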", "data": [{"test_system": "AURKB", "details": "Compound Concentration (nM):1000", "units": {"Percent Control": "%"}, "values": [{"smiles": "Cl.O=C(Nc1ccc(Oc2ccc3[nH]c(NC(=O)c4ccco4)nc3c2)cc1)Nc1cc(C(F)(F)F)ccc1F", "note": "[GW683134A]", "Percent Control": 13}, {"smiles": "O=C(Nc1n[nH]c2nc(-c3ccc(O)cc3)c(Br)cc12)C1CC1", "note": "[SB-725317]", "Percent Control": 91}, {"smiles": "COc1cc2ncnc(Nc3ccc4c(cnn4Cc4ccccc4)c3)c2cc1OC.Cl", "note": "[GW282449A]", "Percent Control": 100}, {"smiles": "CN(C)CCNC(=O)Nc1ccc(N(C)c2ccnc(Nc3ccc(CS(C)(=O)=O)cc3)n2)cc1.Cl", "note": "[GW830900A]", "Percent Control": 4.4}, {"smiles": "CC1=C(C(=O)Nc2ccc3[nH]ncc3c2)C(c2ccc(Cl)c(Cl)c2)CC(=O)N1", "note": "(stereo not shown) [GSK299115A]", "Percent Control": 60}, {"smiles": "COc1ccc(COc2ccc(Cc3cnc(N)nc3N)cc2OC)cc1", "note": "[GW632580X]", "Percent Control": 100}, {"smiles": "CCS(=O)(=O)c1ccc(OC)c(Nc2ncc(-c3cccc(F)c3)o2)c1", "note": "[GW621970X]", "Percent Control": 89}, {"smiles": "COc1cc(/C=N/Nc2ncnc3[nH]ncc23)ccc1O", "note": "[GW578748X]", "Percent Control": 56}, {"smiles": "C/C(Nc1ccc(S(N)(=O)=O)cc1)=C1/C(=O)Nc2ccccc21", "note": "[GW335962X]", "Percent Control": 16}, {"smiles": "CN1CCN(C(=O)c2ccc(NC(=O)Nc3ccc(N(C)c4ccnc(Nc5ccc(CS(C)(=O)=O)cc5)n4)cc3)cc2)CC1.Cl", "note": "[GW830263A]", "Percent Control": 0.4}, {"smiles": "CC1=C(C(=O)Nc2ccc3[nH]ncc3c2)C(c2ccc3ccccc3c2)CC(=O)N1", "note": "(stereo not shown) [GSK270822A]", "Percent Control": 49}, {"smiles": "COc1ccc2cc(-c3c(-c4ccncc4)nc(-c4ccc(S(C)(=O)=O)cc4C)n3C)ccc2c1", "note": "[SB-633825]", "Percent Control": 66}, {"smiles": "COc1ccccc1-c1cc(/C=C2\\C(=O)Nc3ncc(Br)cc32)cc(Br)c1O", "note": "[GW442130X]", "Percent Control": 48}, {"smiles": "NS(=O)(=O)c1ccc(N/N=C2\\C(=O)Nc3ccc(C(=O)NCc4ccncc4)cc32)cc1", "note": "[GW300657X]", "Percent Control": 59}, {"smiles": "Cl.O=C(O[C@H]1CN[C@H](C#Cc2cc3ncnc(Nc4ccc5c(cnn5Cc5ccccc5)c4)c3s2)C1)N1CCOCC1", "note": "[GSK200398A]", "Percent Control": 84}, {"smiles": "Cl.O=S1CCN(Cc2ccc(-c3ccc4ncnc(Nc5ccc(OCc6ccccc6)c(F)c5)c4c3)o2)CC1", "note": "[GW576924A]", "Percent Control": 100}, {"smiles": "Cl.c1ccc(Cc2nc3ccc(Nc4ncnc5ccccc45)cc3[nH]2)cc1", "note": "[GR269666A]", "Percent Control": 100}, {"smiles": "COc1cccc(-c2c[nH]c3c(N/N=C/c4ccncc4)ncnc23)c1", "note": "[GW814408X]", "Percent Control": 75}, {"smiles": "Cl.O=C(Nc1ccc(Oc2ccc3[nH]c(NC(=O)c4ccccc4)nc3c2)cc1)Nc1cc(C(F)(F)F)ccc1F", "note": "[GW709042A]", "Percent Control": 61}, {"smiles": "CCn1c(-c2nonc2N)nc2c(C#CC(C)(C)O)nc(OCCNC)cc21.Cl", "note": "[GSK949675]", "Percent Control": 100}, {"smiles": "CN(C)c1cc2c(Nc3ccc4c(cnn4Cc4ccccc4)c3)ncnc2cn1", "note": "[GW282974X]", "Percent Control": 100}, {"smiles": "C[C@@H](Oc1cc(-n2cnc3ccc(OC4CCN(C)CC4)cc32)sc1C(N)=O)c1ccccc1Cl", "note": "[GSK579289A]", "Percent Control": 94}, {"smiles": "CCc1ccc(Oc2nccc(-c3c(-c4ccc(F)cc4)ncn3C3CCNCC3)n2)cc1", "note": "[SB-242719]", "Percent Control": 100}, {"smiles": "NS(=O)(=O)c1ccc(N/N=C2\\C(=O)Nc3ccc(-c4cnco4)cc32)cc1", "note": "[GW276655]", "Percent Control": 66}, {"smiles": "COc1cc(C)c(N(C)C(=O)CN(C)C)cc1Nc1nc(Nc2cccc(F)c2C(N)=O)c2cc[nH]c2n1", "note": "[GSK2219385]", "Percent Control": 93}, {"smiles": "COc1ccc2[nH]c3c4[nH]c5ccc(OC)cc5c4c4c(c3c2c1)C(=O)NC4=O", "note": "[GW296115X]", "Percent Control": 16}, {"smiles": "COc1cc(C=NNc2ncnc3c2cnn3-c2ccccc2)ccc1O", "note": "[GW513184X]", "Percent Control": 96}, {"smiles": "NS(=O)(=O)c1ccc(N/N=C2\\C(=O)Nc3ccc(Cl)cc32)cc1", "note": "[GW280670X]", "Percent Control": 100}, {"smiles": "COc1cc(N2CCN(C(C)C)CC2)ccc1Nc1nc(Nc2ccc(F)cc2C(=O)NC[C@@H](O)CO)c2cc[nH]c2n1", "note": "[GSK1392956A]", "Percent Control": 91}, {"smiles": "Cc1cc(O)cc(C)c1/C=C/c1cncc(C(N)=O)c1", "note": "[GW435821X]", "Percent Control": 100}, {"smiles": "COC(=O)Nc1nc2ccc(Oc3ccc(NC(=O)Nc4cc(C(F)(F)F)ccc4F)cc3)cc2s1.Cl", "note": "[GW693917A]", "Percent Control": 13}, {"smiles": "CC(C)COC(=O)c1ccc2c(c1)/C(=C/Nc1ccc(S(N)(=O)=O)cc1)C(=O)N2", "note": "[GW416981X]", "Percent Control": 65}, {"smiles": "CCS(=O)(=O)c1ccc(OC)c(Nc2ncc(-c3cccc(OC)c3)o2)c1", "note": "[GW580509X]", "Percent Control": 83}, {"smiles": "COc1cccc(-n2ncc3c(N/N=C/c4ccncc4)ncnc32)c1", "note": "[GW784752X]", "Percent Control": 89}, {"smiles": "COc1ccc2c(-c3ccnc(Nc4cccc(OC(F)(F)F)c4)n3)cnn2n1", "note": "[GW810372X]", "Percent Control": 100}, {"smiles": "O=C1Nc2ccc(C(=O)c3ccco3)cc2C1=Cc1cc(Cl)c(O)c(Cl)c1", "note": "[GW406108X]", "Percent Control": 22}, {"smiles": "NS(=O)(=O)c1ccc(Nc2ncc(-c3ccccc3)o2)cc1", "note": "[GW572399X]", "Percent Control": 43}, {"smiles": "COc1cc2ncn(-c3cc(O[C@H](C)c4ccccc4Cl)c(C(N)=O)s3)c2cc1OC", "note": "[GSK237701A]", "Percent Control": 38}, {"smiles": "Nc1ncnc2occ(-c3ccc(NC(=O)Nc4cc(C(F)(F)F)ccc4F)cc3)c12", "note": "[GW770249X]", "Percent Control": 5.7}, {"smiles": "NS(=O)(=O)c1ccc(N/N=C2\\C(=O)Nc3ccc(C(=O)NCCc4c[nH]cn4)cc32)cc1", "note": "[GW300660X]", "Percent Control": 55}]}]}
